Assay outcomes deposited in PubChem BioAssay by Emory University Molecular Libraries Screening Center.
This is a sample that favours compounds with a hit; in the whole collection about 3.7% have one here.
ERa coact pot: enhancers of ERα–SRC-1 coactivator binding, primary screen, biochemical, TR-FRET, ERα LBD, low estradiol; Estrogen receptor (Homo sapiens), P03372; TR-FRET ERalpha-LBD/SRC-Cy5 coactivator binding, 2 h; 100 = basal binding, no effect; coactivator binding (% of control), % at 25.6 µM; 86,000 tested, 1.3% active; AID 639, 2007; in the data active means activity above about 200%;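 further: binding measured in presence of low estradiol as agonist stimulus; 0% = peptide alone without receptor and 100% = receptor with peptide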
Target sequence (P03372 whole entry, looked up, the tested form may be a part): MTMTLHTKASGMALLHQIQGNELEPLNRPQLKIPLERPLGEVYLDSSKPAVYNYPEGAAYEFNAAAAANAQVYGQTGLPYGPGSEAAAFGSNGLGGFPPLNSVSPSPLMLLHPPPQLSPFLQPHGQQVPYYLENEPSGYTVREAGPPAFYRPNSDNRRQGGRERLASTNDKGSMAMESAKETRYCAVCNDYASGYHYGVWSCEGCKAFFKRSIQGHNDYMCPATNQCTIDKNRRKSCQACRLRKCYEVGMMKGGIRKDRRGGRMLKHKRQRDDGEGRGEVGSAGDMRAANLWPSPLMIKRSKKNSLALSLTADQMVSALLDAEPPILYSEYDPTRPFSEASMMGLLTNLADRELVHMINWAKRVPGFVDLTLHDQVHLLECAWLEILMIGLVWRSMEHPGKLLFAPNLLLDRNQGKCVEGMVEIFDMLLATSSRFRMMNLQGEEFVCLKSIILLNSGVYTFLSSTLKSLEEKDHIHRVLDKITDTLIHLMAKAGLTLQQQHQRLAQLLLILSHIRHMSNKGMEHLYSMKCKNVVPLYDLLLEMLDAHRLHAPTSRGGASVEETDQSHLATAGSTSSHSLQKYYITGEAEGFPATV
Smad3 FoxH1 inh: Smad3/FoxH1 peptide binding inhibitors, primary screen, biochemical, TR-FRET | inhibition, % at 25 µM | TR-FRET Smad3/Dy647-FoxH1 peptide binding, europium anti-His | 88,000 tested, 0.29% active;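 active means compounds that reduce the energy-transfer binding signal between the protein and its labelled peptide by more than half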;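 further: 0% = Smad3 plus labelled peptide maximal FRET and 100% = peptide-only background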
ERb coact inh: inhibitors of ERβ-SRC1 coactivator interaction, primary screen, biochemical, TR-FRET, ERβ LBD, SRC-1 peptide. Estrogen receptor beta (Homo sapiens), Q92731. TR-FRET ER-beta LBD / SRC1-Cy5 peptide binding; receptor agonist-loaded with 1 µM estradiol. inhibition, % at 25.6 µM. 86,000 tested, 1.3% active. AID 633, 2007;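 active means compounds whose percent inhibition of the receptor-coactivator binding signal exceeds about 50% in the single-dose screen, limit read from the data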;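 further: 0% = receptor plus peptide wells without compound and 100% = peptide-only wells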
ERa coact inh: ERα–SRC-1 coactivator interaction inhibitors, primary screen, biochemical, TR-FRET, ERα LBD, estradiol-bound. Estrogen receptor (Homo sapiens), P03372. TR-FRET ER-alpha LBD / SRC-1 peptide. inhibition, % at 25.6 µM. 86,000 tested, 1.7% active. AID 629, 2007; in the data active means inhibition above about 50%;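 further: 0% = receptor plus peptide control and 100% = peptide only without receptor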
Active calls of the source: *; x = no result shown; [ ] = dose if it differs, or a comment.

SMILES	ERa coact pot	Smad3 FoxH1 inh	ERb coact inh	ERa coact inh
O=c1[nH]c2ccc(Cl)cc2c(-c2ccccc2)c1N1CCN(c2ccccn2)CC1	259.6*[fluorescence artefact?]	0.5	30.1	12.6
COc1ccc(-c2nn(-c3ccccc3)cc2/C=N/N2C(=O)CSC2=S)cc1	313.2*[fluorescence artefact?]	-5.3	-1.2	-20.8
Nc1ccc(S(=O)(=O)NCCS(=O)(=O)O)cc1	x	1.6	x	x
COc1ccc(N2C(=O)C3C4C=CC(C4)C3C2=O)c(OC)c1 (stereo unspecified)	120.5	-2.5	23.1	16.4
O[C@]1(c2ccccc2)c2ccccc2NC2=NCCN21	x	-2.1	x	x
CCCn1c(=NC(C)=O)c(C#N)cc2c(=O)n3cccc(C)c3nc21	58.8	20.2	47.0	53.7*[fluorescence artefact?]
O=C(NCCCCCCNC(=O)c1ccc(Br)s1)c1ccc(Br)s1	416.9*	-54.9	58.5*[fluorescence artefact?]	82.4*[fluorescence artefact?]
O=C1c2ccccc2C(=O)N1Cc1ccco1	99.0	2.0	-1.2	-7.6
COc1ccc(OC)c(C(c2nnnn2Cc2ccccc2)N2CCC(C(N)=O)CC2)c1 (stereo unspecified)	112.6	-20.0	0.3	-9.3
CCCc1cc(-n2ccnc2)n2c(nc3ccccc32)c1C#N	105.0	5.3	41.1	66.3*
O=C1c2ccccc2C(=O)N1Cc1nn2c(-c3ccc(Cl)cc3)nnc2s1	383.4*[fluorescence artefact?]	19.6	26.1	46.0
CC(=O)Nc1ccc2[nH]c(C)cc(=O)c2c1	32.9	3.2	44.3	76.8*
Cc1ccc(OCC(=O)Nc2ccc(O)c(C(=O)O)c2)cc1C	98.6	8.5	5.0	21.0
CSc1ccc(S(=O)(=O)NCc2ccc(Cl)cc2Cl)cc1	82.4	6.2	-13.8	5.4
N=C(N)S[C@@H]1c2ccccc2-c2cc([N+](=O)[O-])ccc21	x	68.7*	x	x
CCC(C)NC(=O)CSc1nnc(-c2cc(-c3cccs3)nc3ccccc23)o1 (stereo unspecified)	88.0	7.8	2.6	-4.1
CCCn1c(C)nc2c(c1=O)c1nc3ccccc3nc1n2CCc1ccccc1	140.7	3.9	32.8	52.9*
COc1ccc(-c2nc3cc(NC(=O)c4ccc5c(c4)OCO5)ccc3o2)cc1	412.2*[fluorescence artefact?]	-5.7	43.5	39.8
CCN(CCO)C[C@@H]1CCC[C@@H]2CCCC[C@H]21	x	0.0	x	x
COc1ccc(NC(=O)C2CCCO2)cc1OC (stereo unspecified)	106.7	71.5*	-0.1	0.6
N#Cc1c(N)nc(SCc2ccncc2)c(C#N)c1-c1cccs1	266.9*[fluorescence artefact?]	2.7	-5.5	-0.8
CCOC(=O)c1c(C)[nH]c(C(=O)COC(=O)c2ccc(N3CCCC3=O)cc2)c1C	217.5*[fluorescence artefact?]	-127.1	34.5	51.3*[fluorescence artefact?]
CCn1c(CCCc2nc3c([nH]2)c(=O)n(C)c(=O)n3C)nc2c1c(=O)n(C)c(=O)n2C	x	6.8	x	x
CC(C)(C)NC(=O)C(c1ccc(F)cc1)N(Cc1ccco1)C(=O)c1csnn1 (stereo unspecified)	102.4	5.5	-4.7	4.4
CCn1c(SC(C)C(=O)O)nc2sc3c(c2c1=O)CCC3 (stereo unspecified)	2.7	12.8	92.5*[fluorescence artefact?]	93.2*[fluorescence artefact?]
SMILES	ERa coact pot	Smad3 FoxH1 inh	ERb coact inh	ERa coact inh
COc1ccc2cc(C#N)c(N3CCN(Cc4nnnn4CCC(C)C)CC3)nc2c1	108.1	-4.2	16.9	4.6
CC(C)C(=O)Nc1cccc(NC(=O)CCN2C(=O)c3ccccc3S2(=O)=O)c1	107.7	-3.2	-7.6	-11.5
CCN1CCCC1CNC(=O)COc1cc(=O)n(C)c2ccccc12 (stereo unspecified)	127.2	-3.6	5.0	-4.3
Cc1cc(NC(=O)CS(=O)(=O)c2cn(Cc3ccccc3Cl)c3ccccc23)no1	660.0*[fluorescence artefact?]	-5.5	14.0	14.6
NC(N)=NC(N)=Nc1ccc(S(=O)(=O)O)cc1	x	-3.3	x	x
O=C(Nc1cccnc1)c1cc(-c2cccs2)on1	115.3	0.8	3.6	7.9
CC(C)CC(C(=O)OCC(=O)Nc1ncc(Cl)cc1Cl)N1C(=O)c2ccccc2C1=O (stereo unspecified)	107.1	-0.6	28.0	10.5
Cn1c(SCC(=O)Nc2ccccc2F)nnc1-c1cc2ccccc2o1	596.6*[fluorescence artefact?]	-75.9	5.7	-40.4
O=C(O)/C=C(/CC(=O)O)C(=O)O	x	14.3	x	x
Cc1nnc(SCc2nnc(-c3ccccc3Br)o2)n1-c1ccccc1	78.2	1.5	27.7	44.4
CCC(Cc1ccccc1)NC(=O)CSc1ccsc1[N+](=O)[O-] (stereo unspecified)	109.6	-4.4	-1.8	-2.9
COc1cc(OC)c(C(=O)Nc2cccc(C(C)=O)c2)cc1OC	100.9	0.7	-6.9	-1.3
Cc1ccc(N(C)C(=O)N2CCN(S(=O)(=O)c3c(C)cc(C)cc3C)CC2)cc1	103.8	5.6	8.4	4.9
O=C(O)[C@@H]1[C@H]2C[C@H]([C@@H](Br)[C@H]2N2C(=O)CCC2=O)[C@@H]1C(=O)O	x	11.8	x	x
Cc1ccc(CNc2nc(N)c([N+](=O)[O-])c(Nc3ccc(F)cc3)n2)cc1	109.7	-5.0	17.9	12.3
Cc1cccc(OCC(=O)Nc2cccc(-c3nnc(-c4ccccc4)o3)c2)c1C	124.3	-4.3	44.3	71.5*[fluorescence artefact?]
c1cc2c3c(cccc3c1)C(N1CCN(C3=Nc4cccc5cccc3c45)CC1)=N2	203.2*[fluorescence artefact?]	-4.7	10.1	33.8
O=C(COc1cccc(Cl)c1)Nc1nc(-c2ccc(S(=O)(=O)N3CCOCC3)cc2)cs1	201.8*	10.5	7.4	-1.3
O=C(Nc1ccc2c(c1)OCO2)c1cnn2c(C(F)(F)F)cc(-c3ccco3)nc12	85.0	3.0	26.8	25.6
CCN1CCCC1CNC(=O)CSc1cc(=O)n(C)c2cc(Cl)ccc12 (stereo unspecified)	112.2	53.2*[fluorescence artefact?]	-14.4	6.3
Cc1ccn2c(CCc3nnc4cc(C)ccn34)nnc2c1	x	-3.4	x	x
OC1C[C@H]2CC[C@@H](C1)N2CCCN1c2ccccc2Sc2ccc(Cl)cc21 (stereo partly specified)	x	-9.3	x	x
Oc1ccc(-c2cn3c(n2)SCC3)cc1	113.9	12.2	67.2*[fluorescence artefact?]	-7.7
C/C(=N\[N+](C)(C)C)c1ccc(C)c(C)c1	x	-4.3	x	x
C[N+]1(NCC[N@+]2(C)CCc3ccccc3C2)CCCCC1	x	94.6*	x	x
Nc1cc2c(cc1C(=O)c1ccccc1)OCCO2	97.0	-6.1	-17.7	-9.0
Nc1nc2c(c(=O)[nH]1)CN(CCCN1CCOCC1)CN2	x	72.5*	x	x
O=C(O)[C@H](/C=C/c1ccccc1)c1ccccc1	x	-10.2	x	x
COc1ccc(-c2c(C#N)c(C)nc3c2C(=O)c2ccccc2-3)cc1	372.9*	-6.7	1.7	2.3
O=C1CC(c2ccc(F)cc2)Cc2nc(N3CCN(c4ccccc4)CC3)ncc21 (stereo unspecified)	174.0	16.4	7.4	9.1
